ABCB6 inh MLPCN – human ABCB6 transporter inhibition; Q9NP58; K562-ABCB6 porphyrin accumulation, flow cytometry, 1 h; stronger effect = lower value; fluorescence ratio to DMSO, % at 10 µM; 360,000 tested, 0.19% active; AID 602162;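 active = fluorescence ratio to DMSO below 75%, the collection mean minus 3 SD; inconclusive = too few cells collected in the well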;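 also: signal is porphyrin accumulated inside mitochondria; 100% equals median channel fluorescence of DMSO control wells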
Target sequence (Q9NP58 whole entry, looked up): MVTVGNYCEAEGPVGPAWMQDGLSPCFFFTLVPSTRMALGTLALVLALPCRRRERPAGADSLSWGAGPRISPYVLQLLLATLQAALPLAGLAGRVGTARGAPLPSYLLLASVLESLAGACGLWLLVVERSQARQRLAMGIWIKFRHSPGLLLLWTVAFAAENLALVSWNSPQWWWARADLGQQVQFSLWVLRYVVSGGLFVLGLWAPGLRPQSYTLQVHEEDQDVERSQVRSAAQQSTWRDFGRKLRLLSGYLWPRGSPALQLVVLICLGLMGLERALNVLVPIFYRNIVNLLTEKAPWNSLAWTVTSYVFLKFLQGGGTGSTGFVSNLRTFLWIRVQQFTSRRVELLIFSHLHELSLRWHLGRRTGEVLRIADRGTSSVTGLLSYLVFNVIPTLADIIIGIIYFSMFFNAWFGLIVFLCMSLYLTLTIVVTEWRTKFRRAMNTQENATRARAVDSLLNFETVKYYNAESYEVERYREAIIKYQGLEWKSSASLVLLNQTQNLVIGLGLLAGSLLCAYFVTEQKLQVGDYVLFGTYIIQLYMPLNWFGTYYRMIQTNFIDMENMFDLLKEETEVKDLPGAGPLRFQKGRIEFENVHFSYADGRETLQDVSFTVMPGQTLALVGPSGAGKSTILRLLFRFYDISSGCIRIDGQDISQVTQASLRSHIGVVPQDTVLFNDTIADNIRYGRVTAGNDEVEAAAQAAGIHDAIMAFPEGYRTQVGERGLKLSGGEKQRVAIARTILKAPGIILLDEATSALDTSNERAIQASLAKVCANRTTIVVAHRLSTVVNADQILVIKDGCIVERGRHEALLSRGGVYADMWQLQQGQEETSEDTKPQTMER
PABP polyA inh – blocks human PABP binding to poly(A) RNA | P11940 | fluorescence polarization | calls only at 35 µM | 290,000 tested, 1% active | AID 2014;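 also: calls also rest on retests at 20 µM and on dose response follow-up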
eIF4H FP inh – inhibitors of RNA binding by human eIF4H | eIF4H fluorescence polarization binding assay | Q15056 | inhibition, % at 35 µM | 290,000 tested, 0.94% active;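 also: calls also rest on retests at 20 µM and on dose response follow-up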
PABP1 MLLE inh – inhibitors of microRNA-mediated deadenylation, human PABP1 MLLE binding; P11940; GST-MLLE / FITC-PAM2 fluorescence polarization; inhibition, % at 20 µM; 360,000 tested, 0.36% active; in the data active = inhibition above about 35%, passing the limit was not always enough;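 also: plate controls were DMSO wells with GST-MLLE for no effect and wells lacking GST-MLLE protein for full effect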
PHOSPHO1 inh – inhibitors of human PHOSPHO1 phosphatase; AID 1565; 290,000 tested, 1.1% active; inhibition, % at 13.3 µM; recombinant PHOSPHO1, absorbance phosphatase assay; Q8TCT1; in the data active = inhibition above about 60%
AI-2 QS mod – Vibrio harveyi AI-2 quorum sensing modulation; Vibrio harveyi JMH597 AI-2 luminescence/OD600 ratio, 9 h; stronger effect = lower value; strain lacks LuxN and CqsS sensors; 0 = neutral-control median; 300,000 tested, 0.4% active; activity change, % at 7.5 µM; in the data active = activity change below about -75%, passing the limit was not always enough; inconclusive = no clear call, values can overlap the other calls;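 also: luminescence divided by OD600 gain over 9 h not by final OD600 alone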
An asterisk follows results filed as active; i = inactive; ? = inconclusive; . = not tested or not shown; + = active, no number. In the library only some 2.6% were active in any assay of this set; here they are far more common. Unless noted, no rule for the calls is given here.

SMILES	ABCB6 inh MLPCN	PABP polyA inh	eIF4H FP inh	PABP1 MLLE inh	PHOSPHO1 inh	AI-2 QS mod
COc1ccc(CCNS(=O)(=O)c2ccc(Br)s2)cc1	96.0	i	-7.1	-19.0	14.7	-77.9*
CC1(C(=O)O)CCCN(C(=O)c2ccc(OC(F)F)cc2)C1 (centres undefined)	90.0	.	.	-5.6	.	.
COc1ccc(OC)c(NC(=O)C2(C)CCN2C(=O)Cc2ccc(Cl)cc2Cl)c1 (centres undefined)	95.0	.	.	5.4	.	.
CS(=O)(=O)c1cccc(C(=O)Nc2nnc(C3=COCCO3)o2)c1	99.0	.	.	41.1*	.	15.3
O=C1NC[C@@H](CCCCN2C[C@H](Cc3ccccc3)N(CCc3ccc(O)cc3)C(=O)C2=O)N(CCc2ccccc2)C1=O	94.0	.	.	.	.	.
O=C1Nc2ccccc2N(C(=O)c2ccc3ccccc3c2)C1c1nc2ccccc2[nH]1 (centres undefined)	94.0	.	.	.	.	.
Cc1cc(C)cc(C(O)c2ncc(-c3cccc(C(F)(F)F)c3)[nH]2)c1 (centres undefined)	98.0	.	.	-12.2	.	.
O=C1c2ccccc2C(=O)N1CCCN1C(=O)c2ccccc2C1=O	100.0	.	.	4.5	.	.
CSc1nc2sc3c(c2c(=O)n1C)CCC3	98.0	i	-6.9	12.0	.	14.4
CC(C)[C@@H]1CC2=C(C(=O)OC(C)(C)O2)[C@H](CCc2ccccc2)O1	99.0	.	.	.	.	.
Cn1c(CSCc2ccc(Cl)cc2)nnc1SCC(=O)Nc1nc2ccccc2s1	95.0	i	-3.1	1.9	73.3*	12.1
CCOc1ccc(-c2ccc(/C=C3/C(=N)N4C(C)=CSC4=NC3=O)o2)c([N+](=O)[O-])c1	104.0	+	79.6*	-9.7	-16.2	9.5
C=CCSc1n[nH]c(-c2ccc(OCCC)cc2)n1	99.0	i	-5.7	-6.0	-21.3	17.1
Cc1cc(NC(=O)c2c(F)cccc2Cl)n(-c2nc3ccccc3[nH]2)n1	102.0	i	24.4	-1.4	11.5	52.4
O=C(C[C@@H]1C[C@@H]2c3cc(NS(=O)(=O)c4ccc(F)cc4)ccc3O[C@@H]2[C@@H](CO)O1)NC1CCCCC1	99.0	.	.	-4.0	.	.
O=C(c1ccco1)N1N=C(c2cccs2)CC1c1ccc(F)cc1 (centres undefined)	95.0	i	4.3	-8.5	17.5	28.4
N#C/C(=C\c1cccn1S(=O)(=O)c1cccc([N+](=O)[O-])c1)S(=O)(=O)c1ccc(F)cc1	100.0	.	.	17.7	.	.
O=C(NCc1ccc2c(c1)OCO2)c1nc(S(=O)(=O)Cc2ccccc2)ncc1Cl	53.0*	i	-3.0	30.1	29.3	-29.8
COc1ccc2c(C)c(CC(=O)N3CCN(C(=O)C4COc5ccccc5O4)CC3)c(=O)oc2c1 (centres undefined)	97.0	i	-9.8	-7.8	63.6*	9.6
CC(NC(=O)Cn1cnc2c1c(=O)n(C)c(=O)n2C)c1ccccc1 (centres undefined)	95.0	+	-8.2	-0.1	-1.6	9.5
CCOC1=C2[C@@H](CN(S(=O)(=O)c3ccccc3C)[C@H]2c2ccc(Cl)cc2)[C@H]2C(=O)NC(=O)[C@H]2C1	98.0	.	.	12.1	.	.
Cc1cc(C)n(NC(=S)NC2CCCC2)c(=O)c1C#N	94.0	i	-2.2	44.9*	16.9	7.4
O=C(c1ccc2snnc2c1)N1CCCCC1	91.0	i	-2.7	7.9	1.5	3.6
c1ccc2c(c1)OCC(c1nnc3sc(-c4ccc5c(c4)OCO5)nn13)O2 (centres undefined)	94.0	i	-0.3	25.4	83.5*	5.4
CN(C)CCN1CCN(C2CN(Cc3ccc([N+](=O)[O-])cc3)S(=O)(=O)C2)CC1 (centres undefined)	103.0	.	.	-2.2	.	.
SMILES	ABCB6 inh MLPCN	PABP polyA inh	eIF4H FP inh	PABP1 MLLE inh	PHOSPHO1 inh	AI-2 QS mod
O=C1c2ccccc2C(=O)N1CC1=CCS(=O)(=O)C1	96.0	i	-7.1	39.1*	-8.1	22.2
CC1(c2ccc3noc(-c4ccc(F)cc4)c3c2)OCCO1	99.0	i	10.8	67.7*	18.2	-12.0
CCCCC[C@@H](C)N1C[C@H](COCc2ccccc2)Oc2cc(N3CC[C@H](N(C)C)C3)ccc2S1(=O)=O	101.0	.	.	.	.	.
Cc1ccc(S(=O)(=O)/N=C2/NC(=O)/C(=C\c3ccco3)S2)cc1	102.0	+	65.9*	4.4	26.1	.
CC(=O)c1cccc(NC(=S)NC(=O)c2ccccc2Br)c1	95.0	i	-8.1	35.6*	7.4	9.2
CCNC(=O)C/C(C)=N/NC(=O)C1CCCCC1	49.0*	i	-10.4	-9.3	-6.9	35.3
Cn1cccc1CC(=O)NNC(=S)Nc1ccc(Cl)cc1Cl	94.0	+	57.6*	26.5	-21.6	10.2
c1csc(CNCCCN2CCOCC2)c1	102.0	i	-9.8	3.8	21.5	15.3
NC(Cc1ccccc1)C(=O)N1CCCCC1 (centres undefined)	94.0	i	-14.4	13.1	47.9	24.7
O=C(NCc1cc(Cl)cc(Cl)c1)c1csc([C@@H]2O[C@H](CO)[C@H](O)[C@H](O)[C@H]2O)n1	100.0	.	.	-2.4	.	.
Nc1cccnc1Sc1cccc(Cl)c1	104.0	i	13.9	38.2*	-0.1	24.9
CCOC(=O)C1CCN(C(=O)c2ccc3c(c2)NC(=O)/C(=C/c2ccccc2)S3)CC1	91.0	i	1.4	24.3	54.3	26.1
N#Cc1cccc(NC(=O)Cc2ccccc2)c1	93.0	i	6.4	9.9	61.8*	10.4
O=c1oc(/C=C/c2ccco2)nc2sc3c(c12)CCC3	108.0	+	73.4*	3.8	32.5	9.2
COc1ccccc1NS(=O)(=O)c1cc([N+](=O)[O-])ccc1N/N=C/c1sc(N2CCOCC2)nc1-c1ccccc1	i	+	70.7*	-157.3	-6.2	28.7
Cc1ccc(CNC(=O)CCc2nnc3ccc(N4CCC5(CC4)OCCO5)nn23)cc1	100.0	i	-1.6	-4.9	3.9	19.0
COc1ccc2c3c(cccc13)C(=O)N(O)C2=O	99.0	i	95.1	40.3*	5.6	44.5
O=C(Nc1cccc2ccccc12)N1CCN(c2ccccc2)CC1	98.0	i	-0.5	13.5	-39.9	.
Cc1ccc(C(=O)NC(=S)NNC(=O)c2ccccc2)cc1	92.0	i	11.2	1.4	-28.4	-150.5*
COc1cc(OC)nc(Nc2nc(C(N)Cc3ccc(F)cc3)cs2)n1 (centres undefined)	98.0	.	.	9.3	.	.
C#CCOCCOCCOCCNc1nc(N2CCN(C(=O)[C@H]([C@@H](C)CC)n3cc([C@@H](N)CC(C)C)nn3)CC2)nc(N2CCN(C(=O)[C@H](CCCCN)n3cc([C@@H](N)CC(C)C)nn3)CC2)n1	.	+	55.4*	.	43.0	-9.1
Cc1cccc(C2c3[nH]c4ccccc4c3CCN2C(=O)c2cc(C(C)C)nc(N)n2)n1 (centres undefined)	86.0	i	0.4	9.4	68.4*	12.3
COc1ccc(NC(=O)c2cc(C3CCCCN3S(=O)(=O)c3c(C)noc3C)on2)c(C)c1 (centres undefined)	92.0	.	.	1.8	.	.
C=CCn1c(C)cc(C(=O)CSc2nnc(Cc3ccccc3)o2)c1C	94.0	i	20.5	-35.2	87.5*	14.9
O=C1CC(/C=C/c2ccco2)=Nc2ccccc2N1	106.0	+	94.9*	33.8	-9.3	15.8
